# Test results published in the supplement of paper PMC12494721.
# Where a name gives a salt, the structure may show the parent alone.
# System: Clostridium sporogenes DSM 1664
# Test: growth (OD595) fold change vs plate DMSO controls (fold change (ratio)); higher = more growth
# Conditions: incubation time: 27 h, anaerobic, 37 °C
# Method in brief: (§1)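 Anaerobic mGAM cultures in 96-well plates were grown for 27 h at 37 °C, and absorbance was then read at 595 nm. After blank and compound background correction with 20 µM compound solutions in water, a calibration factor of 5 gave OD. Growth is the fold change relative to the median of each plate's DMSO controls. Values are means of 2 biological replicates, with fold changes above 1.5 set to NA.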
row,Compound,growth
1,CCOC1O[C@H]([C@@H](COCc2ccccc2)OCc2ccccc2)[C@H](OCc2ccccc2)[C@H]1O (stereo partly specified) [Tribenoside] (20 µM),0.917
2,COc1ccc(C[C@@H]2c3cc(OC)c(OC)cc3CC[N@+]2(C)CCC(=O)OCCCCCOC(=O)CC[N@@+]2(C)CCc3cc(OC)c(OC)cc3[C@H]2Cc2ccc(OC)c(OC)c2)cc1OC [Cisatracurium besylate] (20 µM),1.4
3,O=C1CN2Cc3c(ccc(Cl)c3Cl)N=C2N1 [Anagrelide] (20 µM),0.955
4,Cc1c(C)c2c(c(C)c1O)CCC(C)(C(=O)O)O2 (stereo unspecified) [Trolox] (20 µM),0.897
5,COc1cc(C(=O)NCc2ccc(OCCN(C)C)cc2)cc(OC)c1OC [Trimethobenzamide hydrochloride] (20 µM),1.13
6,CC=CC(=O)N(CC)c1ccccc1C [Crotamiton] (20 µM),0.871
7,CCOC(=O)C1=C(C)NC(C)=C(C(=O)OCC)C1c1ccccc1/C=C/C(=O)OC(C)(C)C [Lacidipine] (20 µM),1.03
8,CCOC(=O)CC(=O)N1CCSC1COc1ccccc1OC (stereo unspecified) [Moguisteine] (20 µM),0.961
9,CC(=O)OCC(=O)NCCCOc1cccc(CN2CCCCC2)c1 [Roxatidine acetate hydrochloride] (20 µM),1.02
10,Clc1ccc(C(Cn2ccnc2)OCc2csc3c(Cl)cccc23)c(Cl)c1 (stereo unspecified) [Sertaconazole nitrate] (20 µM),0.896
11,CC[N+](C)(CC)CCOC(=O)C1c2ccccc2Oc2ccccc21 [Methantheline bromide] (20 µM),0.956
12,CN1[C@@H]2CC[C@H]1C[C@@H](OC(c1ccccc1)c1ccccc1)C2 [Benztropine mesylate] (20 µM),1.11
13,Nc1c(Br)cc(Br)cc1CN[C@H]1CC[C@H](O)CC1 [Ambroxol hydrochloride] (20 µM),0.943
14,COCCCC/C(=N\OCCN)c1ccc(C(F)(F)F)cc1 [Fluvoxamine maleate] (20 µM),1.2
15,Clc1ccc(COC(Cn2ccnc2)c2ccc(Cl)cc2Cl)c(Cl)c1 (stereo unspecified) [Miconazole] (20 µM),1.25
16,CCCCCCCCCCCCCCCC[N+](C)(C)CCN(Cc1ccc(OC)cc1)c1ncccn1 [Thonzonium bromide] (20 µM),0.856
17,CCCN(CCC)C(=O)C(CCC(=O)O)NC(=O)c1ccccc1 (stereo unspecified) [Proglumide] (20 µM),0.898
18,CN(C)CCC(c1ccc(Br)cc1)c1ccccn1 (stereo unspecified) [Brompheniramine maleate] (20 µM),0.959
19,c1coc(CNc2ncnc3[nH]cnc23)c1 [Kinetin] (20 µM),0.818
20,C#C[C@]1(O)CC[C@H]2[C@@H]3CCC4=CC(=O)CC[C@@H]4[C@H]3CC[C@@]21C [Norethindrone] (20 µM),1.09
21,Oc1ncnc2[nH]ncc12 [Allopurinol] (20 µM),1.03
22,COc1ccc(CN(CCN(C)C)c2ccccn2)cc1 [Pyrilamine maleate] (20 µM),1.02
23,CC(C)(C#N)c1cc(Cn2cncn2)cc(C(C)(C)C#N)c1 [Anastrozole] (20 µM),0.911
24,COC1=CC(=O)C[C@@H](C)[C@]12Oc1c(Cl)c(OC)cc(OC)c1C2=O [Griseofulvin] (20 µM),0.993
25,CC(C)(C)NCC(O)COc1cccc2c1CC(O)C(O)C2 (stereo unspecified) [Nadolol] (20 µM),1.08
26,CC1=C(CC(=O)O)c2cc(F)ccc2/C1=C\c1ccc([S+](C)[O-])cc1 (stereo unspecified) [Sulindac] (20 µM),1.15
27,O=C1NCN(c2ccccc2)C12CCN(CCCC(c1ccc(F)cc1)c1ccc(F)cc1)CC2 [Fluspirilene] (20 µM),0.921

# System: Escherichia coli IAI1
# Test: as above
# Conditions: incubation time: 27 h, anaerobic, 37 °C
# Method in brief: as §1
row,Compound,growth
1,CC(C)(C)NC[C@H](O)c1ccc(O)c(CO)c1 [Levalbuterol hydrochloride] (20 µM),0.976
2,C[N+]1(CCCCC[N+]2(C)CCCC2)CCCC1 [Pentolinium bitartrate] (20 µM),0.986
3,O=C1c2cccc(O)c2C(=O)c2c(O)cccc21 [Danthron] (20 µM),1.21
4,O=C(N/N=C/c1ccc([N+](=O)[O-])o1)c1ccc(O)cc1 [Nifuroxazide] (20 µM),1.03
5,COC(=O)Nc1nc2cc(Sc3ccccc3)ccc2[nH]1 [Fenbendazole] (20 µM),1.08
6,CN(C)CCOC(c1ccccc1)c1ccccc1.Cn1c(=O)c2[nH]c(Cl)nc2n(C)c1=O [Dimenhydrinate] (20 µM),0.985
7,CCc1ccc(C(=O)C(C)CN2CCCCC2)cc1 (stereo unspecified) [Eperisone Hydrochloride] (20 µM),0.959
8,CC12CC3CC(C)(C1)CC(N)(C3)C2 [Memantine hydrochloride] (20 µM),0.987
9,COc1ccc2[nH]cc(CCNC(C)=O)c2c1 [Melatonin] (20 µM),0.932
10,CCC(=O)O[C@]1(C(=O)CCl)[C@@H](C)C[C@H]2[C@@H]3CCC4=CC(=O)C=C[C@]4(C)[C@@]3(F)[C@@H](O)C[C@@]21C [Clobetasol propionate] (20 µM),1.06
11,CC[C@@H](CO)NCCN[C@@H](CC)CO [Ethambutol dihydrochloride] (20 µM),1.02
12,CC(=O)CC(c1ccc([N+](=O)[O-])cc1)c1c(O)c2ccccc2oc1=O (stereo unspecified) [Acenocoumarol] (20 µM),1.02
13,CCOC1O[C@H]([C@@H](COCc2ccccc2)OCc2ccccc2)[C@H](OCc2ccccc2)[C@H]1O (stereo partly specified) [Tribenoside] (20 µM),0.959
14,COc1ccc(C[C@@H]2c3cc(OC)c(OC)cc3CC[N@+]2(C)CCC(=O)OCCCCCOC(=O)CC[N@@+]2(C)CCc3cc(OC)c(OC)cc3[C@H]2Cc2ccc(OC)c(OC)c2)cc1OC [Cisatracurium besylate] (20 µM),1.01
15,O=C1CN2Cc3c(ccc(Cl)c3Cl)N=C2N1 [Anagrelide] (20 µM),1.11
16,Cc1c(C)c2c(c(C)c1O)CCC(C)(C(=O)O)O2 (stereo unspecified) [Trolox] (20 µM),0.987
17,COc1cc(C(=O)NCc2ccc(OCCN(C)C)cc2)cc(OC)c1OC [Trimethobenzamide hydrochloride] (20 µM),1.08
18,CC=CC(=O)N(CC)c1ccccc1C [Crotamiton] (20 µM),1.05
19,CCOC(=O)C1=C(C)NC(C)=C(C(=O)OCC)C1c1ccccc1/C=C/C(=O)OC(C)(C)C [Lacidipine] (20 µM),0.928
20,CCOC(=O)CC(=O)N1CCSC1COc1ccccc1OC (stereo unspecified) [Moguisteine] (20 µM),0.997

row,Compound,growth
1,CC(=O)OCC(=O)NCCCOc1cccc(CN2CCCCC2)c1 [Roxatidine acetate hydrochloride] (20 µM),1.06
2,Clc1ccc(C(Cn2ccnc2)OCc2csc3c(Cl)cccc23)c(Cl)c1 (stereo unspecified) [Sertaconazole nitrate] (20 µM),1.1
3,CC[N+](C)(CC)CCOC(=O)C1c2ccccc2Oc2ccccc21 [Methantheline bromide] (20 µM),1.01
4,CN1[C@@H]2CC[C@H]1C[C@@H](OC(c1ccccc1)c1ccccc1)C2 [Benztropine mesylate] (20 µM),0.99
5,Nc1c(Br)cc(Br)cc1CN[C@H]1CC[C@H](O)CC1 [Ambroxol hydrochloride] (20 µM),1.07
6,COCCCC/C(=N\OCCN)c1ccc(C(F)(F)F)cc1 [Fluvoxamine maleate] (20 µM),0.976
7,Clc1ccc(COC(Cn2ccnc2)c2ccc(Cl)cc2Cl)c(Cl)c1 (stereo unspecified) [Miconazole] (20 µM),1.18
8,CCCCCCCCCCCCCCCC[N+](C)(C)CCN(Cc1ccc(OC)cc1)c1ncccn1 [Thonzonium bromide] (20 µM),1.04
9,CCCN(CCC)C(=O)C(CCC(=O)O)NC(=O)c1ccccc1 (stereo unspecified) [Proglumide] (20 µM),1.36
10,CN(C)CCC(c1ccc(Br)cc1)c1ccccn1 (stereo unspecified) [Brompheniramine maleate] (20 µM),1.17
11,c1coc(CNc2ncnc3[nH]cnc23)c1 [Kinetin] (20 µM),1.05
12,C#C[C@]1(O)CC[C@H]2[C@@H]3CCC4=CC(=O)CC[C@@H]4[C@H]3CC[C@@]21C [Norethindrone] (20 µM),0.973
13,Oc1ncnc2[nH]ncc12 [Allopurinol] (20 µM),0.942
14,COc1ccc(CN(CCN(C)C)c2ccccn2)cc1 [Pyrilamine maleate] (20 µM),0.962
15,CC(C)(C#N)c1cc(Cn2cncn2)cc(C(C)(C)C#N)c1 [Anastrozole] (20 µM),1.16
16,COC1=CC(=O)C[C@@H](C)[C@]12Oc1c(Cl)c(OC)cc(OC)c1C2=O [Griseofulvin] (20 µM),1.02
17,CC(C)(C)NCC(O)COc1cccc2c1CC(O)C(O)C2 (stereo unspecified) [Nadolol] (20 µM),0.986
18,CC1=C(CC(=O)O)c2cc(F)ccc2/C1=C\c1ccc([S+](C)[O-])cc1 (stereo unspecified) [Sulindac] (20 µM),1.08
19,O=C1NCN(c2ccccc2)C12CCN(CCCC(c1ccc(F)cc1)c1ccc(F)cc1)CC2 [Fluspirilene] (20 µM),0.951
